Our source for the outcome and AC50 values is PubChem BioAssay (EPA / NIEHS).

Conditions in all cases: mRNA level, 48 h; actives raise or lower the signal
Read-out in one test: Caspase-3 (Homo sapiens) (UniProt P42574)
Briefly: LTEA_HepaRG_CASP3: Life Technologies and Expression Analysis (LTEA) Assay for cysteine-aspartic acid protease (CASP3) using HepaRG (AID 2283477). Summed up:
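Read-out is CASP3 mRNA level by TaqMan qRT-PCR in human HepaRG cells after 48 h chemical exposure. Eight half-log concentrations topping at 100 uM were tested in 0.5% DMSO; gain or loss was fitted relative to DMSO.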

Read-out in test [1]: Cytochrome P450 (CYP24A1), CYP24A1 (gene 1591)
Briefly: LTEA_HepaRG_CYP24A1: Life Technologies and Expression Analysis (LTEA) Assay for Cytochrome P450 (CYP24A1) using HepaRG (AID 2283478). Summed up:
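HepaRG, 48 h chemical exposure, 8-pt half-log CRC from 100 uM, 0.5% DMSO vehicle, duplicates. Endpoint: CYP24A1 mRNA by Fluidigm TaqMan qRT-PCR, normalized ACTB/GAPDH/POLR2A; gain/loss fit vs DMSO.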

Read-out in test [2]: Cytochrome P450 (CYP1A2), CYP1A2 (gene 1544)
Briefly: LTEA_HepaRG_CYP1A2: Life Technologies and Expression Analysis (LTEA) Assay for Cytochrome P450 (CYP1A2) using HepaRG (AID 2283479). Summed up: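 CYP1A2 transcript induction or loss, quantified by Fluidigm qRT-PCR against three housekeeping genes, was fitted bidirectionally against 0.5% DMSO controls. Human HepaRG cells received eight half-log concentrations from 100 uM over 48 h.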

Read-out in test [3]: cysteine-aspartic acid protease (CASP8), CASP8 (gene 841)
Briefly: LTEA_HepaRG_CASP8: Life Technologies and Expression Analysis (LTEA) Assay for cysteine-aspartic acid protease (CASP8) using HepaRG (AID 2283480). Summed up:
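qRT-PCR readout of CASP8 mRNA, normalized to three housekeeping genes, after 48 h chemical exposure of HepaRG cells; 8-point half-log series, top 100 uM, 0.5% DMSO vehicle. Bidirectional curve fitting against DMSO baseline.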

Read-out in test [4]: Cytochrome P450 (CYP2B6), CYP2B6 (gene 1555)
Briefly: LTEA_HepaRG_CYP2B6: Life Technologies and Expression Analysis (LTEA) Assay for Cytochrome P450 (CYP2B6) using HepaRG (AID 2283481). Summed up:
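HepaRG cells plated 48 h, switched to serum-free induction medium, then dosed 48 h (8 points, half-log from 100 uM, 0.5% DMSO). RNA isolated; CYP2B6 expression measured by qRT-PCR; gain or loss fitted relative to DMSO.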

Read-out in another test: CYP2C8 (gene 1558)
Briefly: LTEA_HepaRG_CYP2C8: Life Technologies and Expression Analysis (LTEA) Assay for CYP2C8 using HepaRG (AID 2283483). Summed up:
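HepaRG (human liver line), 48 h chemical exposure, 8-pt half-log series from 100 uM, 0.5% DMSO vehicle. Readout: CYP2C8 transcript by qRT-PCR, housekeeping-normalized. Bidirectional fit vs DMSO baseline.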

Read-out in a further test: CYP2C9 (gene 1559)
Briefly: LTEA_HepaRG_CYP2C9: Life Technologies and Expression Analysis (LTEA) Assay for CYP2C9 using HepaRG (AID 2283484). Summed up:
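HepaRG, 48 h dosing, 8-pt half-log series, top 100 uM, 0.5% DMSO vehicle. Read-out: CYP2C9 transcript by TaqMan qRT-PCR, housekeeping-normalized (ACTB/GAPDH/POLR2A). Gain or loss fitted vs DMSO baseline.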

Read-out in a further test: CYP2E1 (gene 1571)
Briefly: LTEA_HepaRG_CYP2E1: Life Technologies and Expression Analysis (LTEA) Assay for CYP2E1 using HepaRG (AID 2283485). Summed up:
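Assay uses 48 h exposure of HepaRG hepatic cells, eight concentrations to 100 uM. Expression of CYP2E1 is quantified by TaqMan qRT-PCR with ACTB, GAPDH and POLR2A normalization; curves fitted in both directions relative to vehicle.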

Read-out in a further test: CYP4A11 (gene 1579)
Briefly: LTEA_HepaRG_CYP4A11: Life Technologies and Expression Analysis (LTEA) Assay for CYP4A11 using HepaRG (AID 2283486). Summed up: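 HepaRG, 48 h chem exposure, 8 conc (100 uM top, half-log), 0.5% DMSO vehicle; qRT-PCR readout, housekeeping-gene normalized; bidirectional curve fit vs DMSO baseline.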

Read-out in test [5]: Cytochrome P450 3A4 (Homo sapiens) (UniProt P08684)
Briefly: LTEA_HepaRG_CYP3A4: Life Technologies and Expression Analysis (LTEA) Assay for CYP3A4 using HepaRG (AID 2283487). Summed up:
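Differentiated HepaRG cells in serum-free induction medium exposed in duplicate for 48 h to 8 half-log concentrations up to 100 uM in 0.5% DMSO. CYP3A4 mRNA measured by qRT-PCR normalized to ACTB, GAPDH and POLR2A; bidirectional fit versus DMSO.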

Each structure is given as a SMILES string. Calls of active or inactive are those of the source. The calls were made as follows: active = hit-call score of the fitted dose curve at least 0.9, where 1 is the maximum; inactive = score below 0.9.

Cytochrome P450 3A4 (Homo sapiens), sequence (P08684 whole entry, looked up): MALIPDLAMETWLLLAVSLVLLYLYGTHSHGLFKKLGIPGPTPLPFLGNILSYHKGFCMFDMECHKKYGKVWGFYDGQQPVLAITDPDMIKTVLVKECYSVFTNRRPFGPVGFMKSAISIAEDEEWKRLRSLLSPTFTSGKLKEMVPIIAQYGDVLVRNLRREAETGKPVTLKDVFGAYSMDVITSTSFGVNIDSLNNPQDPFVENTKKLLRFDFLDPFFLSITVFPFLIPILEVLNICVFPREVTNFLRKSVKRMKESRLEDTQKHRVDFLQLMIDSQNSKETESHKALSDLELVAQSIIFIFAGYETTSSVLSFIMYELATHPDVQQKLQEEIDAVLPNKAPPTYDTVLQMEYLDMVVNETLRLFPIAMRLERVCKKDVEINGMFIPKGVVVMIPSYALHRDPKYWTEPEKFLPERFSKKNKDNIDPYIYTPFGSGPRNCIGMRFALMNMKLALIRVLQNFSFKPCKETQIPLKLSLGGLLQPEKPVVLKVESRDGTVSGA
Caspase-3 (Homo sapiens), sequence (P42574 whole entry, looked up): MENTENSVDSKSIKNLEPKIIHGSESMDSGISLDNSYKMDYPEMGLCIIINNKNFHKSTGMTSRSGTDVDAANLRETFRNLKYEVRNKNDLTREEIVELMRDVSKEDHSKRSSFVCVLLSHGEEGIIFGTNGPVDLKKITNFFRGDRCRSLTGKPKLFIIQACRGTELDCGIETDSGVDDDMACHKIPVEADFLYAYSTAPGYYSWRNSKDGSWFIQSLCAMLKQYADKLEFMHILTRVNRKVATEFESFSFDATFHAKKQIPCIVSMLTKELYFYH

For the compound `O=C1NS(=O)(=O)c2ccccc21`, the outcome (in the test with Caspase-3 (Homo sapiens); in test [1]; in test [2]; in test [3]; in [4]; in the test with CYP2C8 (gene 1558)) was inactive. Also, the compound was called inactive (with CYP2C9 (gene 1559); in the test with CYP2E1 (gene 1571); with CYP4A11 (gene 1579); in [5]).
For `CCCCCCCCCCCCOS(=O)(=O)O`, the call (in the test with Caspase-3 (Homo sapiens); in [1]) was inactive. Also, the AC50 (commonly the concentration giving half of the maximal activity seen) was 71.2 µM (active) in test [2], 94.1 µM (active) in test [4], 79 µM (active) with CYP2C9 (gene 1559) and 92.9 µM (active) with CYP2E1 (gene 1571).
With `CCCCc1oc2ccccc2c1C(=O)c1cc(I)c(OCCN(CC)CC)c(I)c1`, the compound was called inactive (with Caspase-3 (Homo sapiens); in [3]).
For `N=C(N)c1ccc(OCCCCCOc2ccc(C(=N)N)cc2)cc1`, the AC50 in the test with Caspase-3 (Homo sapiens) is 69.8 µM (active); in test [2] it was 5.43 µM (active); in test [3] it was 30.1 µM (active); in [4], 3.74 µM (active); with CYP2C8 (gene 1558), 3.73 µM (active); with CYP2E1 (gene 1571) it was 6.51 µM (active). Moreover, the AC50 with CYP4A11 (gene 1579) is 3.02 µM (active). For the same compound, the result in test [1] was inactive.
For `CCCCCCCCCCCCCCC`, the result (with Caspase-3 (Homo sapiens); in test [1]; in test [2]; in test [3]; in the test with CYP2C8 (gene 1558); with CYP2C9 (gene 1559)) was inactive. The result in the test with CYP4A11 (gene 1579) was inactive. For the same compound, the values for the AC50 (in test [4]; with CYP2E1 (gene 1571); in test [5]) were 5.89 µM (active), 1.94 µM (active) and 8.75 µM (active), respectively.
Turning to `O=C(c1ccccc1)c1ccccc1`, the compound was classed as inactive (in the test with Caspase-3 (Homo sapiens); in test [3]).
With `CN(Cc1cnc2nc(N)nc(N)c2n1)c1ccc(C(=O)N[C@@H](CCC(=O)O)C(=O)O)cc1`, the outcome (with Caspase-3 (Homo sapiens); in [1]; in test [3]; in the test with CYP2C8 (gene 1558); in the test with CYP4A11 (gene 1579); in test [5]) was inactive. Further, the AC50 in test [2] was 0.0974 µM (active); in test [4] it was 0.16 µM (active); with CYP2E1 (gene 1571) it was 0.222 µM (active).
For the compound `CN(C)CCOC(c1ccccc1)c1ccccc1`, the result (with Caspase-3 (Homo sapiens); in test [3]) was inactive.
With `CS(=O)(=O)c1ccc([C@@H](CC2CCCC2)C(=O)Nc2cnccn2)cc1Cl`, the outcome (with Caspase-3 (Homo sapiens); in [3]) was inactive.
For `Cc1[nH]nc2c1N=C(c1ccccc1Cl)c1cc([N+](=O)[O-])ccc1N2`, the result (with Caspase-3 (Homo sapiens); in test [3]) was inactive. Further, the AC50 was 4.02 µM (active) in test [1]; 11.5 µM (active) in test [2]; 8.93 µM (active) in test [4]; 7.45 µM (active) with CYP2C8 (gene 1558); 5.12 µM (active) with CYP2C9 (gene 1559); 10.1 µM (active) with CYP2E1 (gene 1571). In addition, the half-maximal activity concentration (AC50) with CYP4A11 (gene 1579) was 5.26 µM (active); in [5], 77.6 µM (active).
In the case of `CCC(C)c1ccccc1O` (stereo not given), the outcome (in the test with Caspase-3 (Homo sapiens); in [1]; in test [2]; in [3]; in test [4]; in the test with CYP2C8 (gene 1558)) was inactive. The compound was classed as inactive (in the test with CYP2C9 (gene 1559); in the test with CYP2E1 (gene 1571); in the test with CYP4A11 (gene 1579); in [5]).
Take `OCC(CO)(CBr)CBr`: the result (with Caspase-3 (Homo sapiens); in [1]; in test [2]; in test [3]; in test [4]; with CYP2C8 (gene 1558)) was inactive. In addition, the compound was called inactive (with CYP2C9 (gene 1559); with CYP2E1 (gene 1571); in test [5]). Moreover, the AC50 with CYP4A11 (gene 1579) is 0.411 µM (active).
`O=C(CCCN1CCC(O)(c2ccc(Cl)cc2)CC1)c1ccc(F)cc1`: the compound was classed as inactive (with Caspase-3 (Homo sapiens); in test [1]; in [3]; with CYP2C8 (gene 1558)). The AC50 in [2] was 82.6 µM (active); in test [4], 79.7 µM (active); in the test with CYP2C9 (gene 1559), 77.8 µM (active); with CYP2E1 (gene 1571) it was 66.2 µM (active); in the test with CYP4A11 (gene 1579) it was 73.5 µM (active).
`CC(=O)Nc1ccc(O)cc1`: the outcome (with Caspase-3 (Homo sapiens); in [1]; in test [2]; in [3]; in test [4]; with CYP2C8 (gene 1558)) was inactive. In addition, the call (with CYP2C9 (gene 1559); with CYP2E1 (gene 1571); with CYP4A11 (gene 1579); in test [5]) was inactive.
As to `CCCCC(CC)C(=O)O` (stereo not given), the outcome (with Caspase-3 (Homo sapiens); in test [1]; in test [2]; in [3]; in [4]; with CYP2C8 (gene 1558)) was inactive. In addition, the result (with CYP2C9 (gene 1559); with CYP2E1 (gene 1571); with CYP4A11 (gene 1579); in test [5]) was inactive.
As for `CCCCC=O`, the outcome (with Caspase-3 (Homo sapiens); in test [1]; in test [2]; in test [3]; in test [4]; with CYP2C8 (gene 1558)) was inactive. In addition, the result (in the test with CYP2C9 (gene 1559); with CYP2E1 (gene 1571); with CYP4A11 (gene 1579); in test [5]) was inactive.
